Compounds without any hit were thinned out: in the full panel of roughly 83,000, 20% have a hit.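 Single-concentration screen, 48 h exposure, 96-well plates. Endpoint: percent growth. Below 10 = active.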 Unmarked numbers belong to inactive results. Active and inactive are the calls of the source.
System: HL-60(TB) leukemia
Assay: NCI-60 one-dose screen, 48 h (100 = growth as untreated, 0 = no growth, -100 = all killed)
Conditions: 10 µM unless noted

Compound	growth
CC1=CC(=O)C2=C(C)CC(OC(=O)CCc3ccccc3)[C@@H]3[C@H](OC(=O)[C@@H]3C)[C@@H]12 (some centres not stated)	87.9%
Cn1cc(-c2nnc(N)nc2-c2c[nH]c3ccc(F)cc23)c2cc(Br)ccc21	-20.7% (active)
NS(=O)(=O)c1ccc(Nc2cc(-c3ccccc3)nc(SCC(=O)c3ccccc3)n2)cc1	106%
CN(C)C(=O)c1ccccc1-n1cnc2ccccc2c1=O	99.1%
COC[C@]12CCC(C)(C)C[C@H]1C1=CC[C@@H]3[C@@]4(C)CCCNC(C)(C)[C@@H]4CC[C@@]3(C)[C@]1(C)CC2	-65.3% (active)
O=C(NNc1nc2cc(F)ccc2n2c(CN3CC4CNCC4C3)ccc12)c1cnccn1 (configuration not stated)	0.485% (active)
CC(=NNc1ncnc2ccccc12)c1ccc(S(C)(=O)=O)cc1	98.9%
Cc1ccc(C(=O)Nc2cccc(C(F)(F)F)c2)cc1Nc1nc(-c2cnccn2)nc2c1cnn2C	22%
Cc1ccc(-c2nnc(SCc3ccc(O)c4ncccc34)o2)cc1	4.59% (active)
CN(C)c1ccc(-c2cc(-c3c[nH]c4ccccc34)nc(N)c2C#N)cc1	20.6%
CS(=O)(=O)Nc1cc(-c2ccc3ncc(C#N)c(NCc4ccccc4O)c3c2)cnc1Cl	12.4%
Cc1cc(-c2ccc(Cl)cc2)n(Cc2nnc(SCC(=O)Nc3ccc(S(N)(=O)=O)cc3)n2C2CCCCC2)n1	116%
CCOc1ccc2nc(NC(=O)Nc3ccccc3C)sc2c1	15.3%
Cn1cc(-c2nn3cc(-c4ccncc4)nc3s2)c2cc(F)ccc21	-1.16% (active)
COc1ccc(C(=O)/C=C/c2ccc(OCc3ccc(Cl)cc3)c(OC)c2)cc1OC	4.56% (active)
Nc1nc(-c2cccc([N+](=O)[O-])c2)c(N=Nc2cccc(Cl)c2)s1	56.4%
CC(C)(C)Nc1nc2c(OCCc3ccccc3)cccn2c1-c1cccc(Oc2ccccc2)c1	0.841% (active)
O=C(CCN1C(=O)/C(=C/c2ccccc2)SC1=S)N1CCOCC1	89.3%
O=C1[C@@H]2Cc3c([nH]c4ccccc34)[C@H](c3c(Cl)cccc3Cl)N2C(=O)CN1C1CCN(Cc2c(F)cccc2F)CC1	109%
O=C(NNc1nc2cc(F)cc(F)c2n2cccc12)c1cccnn1	3.63% (active)
C=C(C=O)[C@@H]1CC[C@]2(C)[C@H](CC=C3[C@H]4[C@@H](C)[C@H](C)CC[C@]4(C(=O)OC)CC[C@]32C)[C@@]1(C)CCC#N	-25.2% (active)
Cc1ccc(S(=O)(=O)NCCCNc2nc(Nc3ccc(N4CCN(C)CC4)cc3)nc3ccsc23)cc1	-50.9% (active)
COc1cc(C(C)=C(c2ccc(OCCN(C)C)cc2)c2ccc(OCCN(C)C)cc2)ccc1F	105%
FC(F)(F)c1cc(Nc2cccc(Oc3ccc(NC4=NCCN4)nc3)c2)ccc1Cl	-52.5% (active)
NC(N)=NS(=O)(=O)c1ccc(N=NC2C(=O)NN(c3ccccc3)C2=O)cc1 (configuration not stated)	107%
C/C(=N\NC(=O)Nc1ccccc1)c1nnn(-c2ccc([N+](=O)[O-])cc2)c1C	98.9%

Compound	growth
COc1ccc(Oc2ccc(C3CC(c4cc(OC)c(OC)c(OC)c4)=NN3C(C)=O)cc2)cc1 (configuration not stated)	-14.9% (active)
NNc1nnc2nc(Nc3ccccc3)nc(Nc3ccc(S(N)(=O)=O)cc3)n12	108%
COc1c(N2CC3CCCNC3C2)c(F)cc2c(=O)c(C(=O)N/N=C/c3ccc(N(C)C)cc3)cn(C3CC3)c12 (configuration not stated)	78.5%
COc1cc(OC)c(/C=C/S(=O)(=O)Cc2ccc(OC)c(NC(=O)CCC(=O)NO)c2)c(OC)c1	-10.8% (active)
CNC(=O)c1cc(-c2ccc(NS(=O)(=O)c3ccc(C)cc3)cc2)nc2cccnc12	113%
Cc1nc(-c2ccccc2O)ccc1C(=O)N=Nc1c(O)[nH]c2ccc(Br)cc12	114%
NNC(=O)c1sc2nc(-c3cnccn3)cc(-c3cccs3)c2c1N	105%
Cc1ccc(N2CCN(C3=C(Cl)C(=O)c4ncccc4C3=O)CC2)cc1	3.39% (active)
Cn1cc(-c2nc(N)nnc2-c2c[nH]c3ccccc23)c2cc(Br)ccc21	-0.377% (active)
O=C(/C=C/Nc1ccc(S(=O)(=O)O)cc1)c1ccc(F)cc1	102%
COC(=O)C1(C)CCC[C@]2(C)[C@H]3C[C@H]4C(C(C)C)=C[C@]3(CC[C@@H]12)[C@H]1[C@@H]4[C@@H](OC(=O)c2ccco2)CC[C@@H]1OC(=O)c1ccco1 (some centres not stated)	91.9%
Clc1ccc(-c2nc3ccc(/C(=N\N=C\c4ccccc4)c4ccccc4)cc3[nH]2)cc1	73.3%
Cc1ccc2c(c1)C13C(=C2Br)CCCN1C(=O)c1ccccc13 (configuration not stated)	68.2%
COC(=O)C(C)NS(=O)(=O)/N=C1\NC(=O)NC1=C(Cl)Cl (configuration not stated)	98.7%
CCCn1cnc2c(c1=N)C(c1ccc(F)cc1)c1sc3c(CC)cccc3c1O2 (configuration not stated)	-36.4% (active)
COc1cc(-c2nc3sccn3c2-c2ccnc(S(C)(=O)=O)n2)ccc1F	93.9%
CCN(CC)CCOc1ccc(C(=C(c2ccccc2)C2CCCC2)c2ccc(OCCN(CC)CC)cc2)cc1	-40.9% (active)
CN(C)c1cccc2c(S(=O)(=O)Nc3cccc(-c4csc(NC(=O)CCCCCN5CCN(CCO)CC5)n4)c3)cccc12	74.8%
COCCC[C@H]1O[C@@](O)([C@H](C)[C@@H]2CC(OC)C(O)/C=C(C)/C=C(C)/C=C(\C)C(OC3O[C@@H](C)[C@H](O)C(O)[C@@H]3O)C(C)/C=C(C)/C=C(OC)/C=C(\C)C(=O)O2)C(OC)C(O)[C@]1(C)O[C@H]1C[C@@H](O)[C@H](O[C@H]2C[C@](C)(O)[C@H](O)C(C)O2)C(C)O1 (some centres not stated)	36%
CC(c1ccccc1)N1CSc2nc3ncncc3n2C1 (configuration not stated)	17.4%
Cc1ccc(-c2cc3nc(C(Cl)Cl)nc(-c4ccccc4)n3n2)cc1	55.1%
CN1CCN(c2ccc(Nc3nc(NCCCNS(=O)(=O)c4ccc(F)cc4)c4sccc4n3)cc2)CC1	28.8%
Cc1ccc(S(=O)(=O)N/N=C/c2cn(-c3ccc(F)cc3)nc2-c2ccc(S(C)(=O)=O)cc2)cc1	97.5%
Cc1ccc2c(n1)C(=O)C(Cl)=C(Nc1cccc(C(F)(F)F)c1)C2=O	32.3%
COC(=O)C[Se]C(=O)Cc1c(C)n(C(=O)c2ccc(Cl)cc2)c2ccc(OC)cc12	-20.9% (active)
C/C=C/C=C1\C[C@H]2CO[C@H](O2)C1=O	99.8%

Compound	growth
C=C1CC[C@@H]2[C@](C)(CO)[C@H](O)CC[C@@]2(C)[C@@H]1C/C(O)=C1\CCOC1=O	95.3%
CCOC(=O)c1ccc(N/C=C/C(=O)c2ccccc2)cc1	84.3%
COc1ccccc1/C=C/C(=O)c1nnn(-c2ccc(C(=O)O)cc2)c1C	83.2%
Cc1ccc(S(=O)(=O)c2nc(-c3ccc(F)cc3)oc2S(C)(=O)=O)cc1	62.4%
C=C1C(=O)O[C@@H]2C[C@@H](C)/C=C\C(=O)[C@](C)(OC(C)=O)C[C@H](OC(=O)/C(C)=C\C)[C@@H]12	-3.8% (active)
O=C(Cn1cc[n+](CC(=O)c2ccc(-c3ccccc3)cc2)c1)Nc1cccc2cccnc12	14.5%
CN1CCN(c2nc(-c3csc(-c4ccccc4)n3)cc3ccccc23)CC1	6.57% (active)
Cc1ccc(Nc2ncnc3c2c(C)nn3-c2ccc([N+](=O)[O-])cc2)cc1	96.7%
Nc1c(C(=O)Nc2ccc(C(F)(F)F)cc2)sc2nc(-c3cnccn3)cc(-c3cccs3)c12	51.9%
CCO/C=N/C1=C(C#N)C(c2ccc(Cl)cc2)c2sc3c(C)cccc3c2O1 (configuration not stated)	-12.7% (active)
NC(N)=Nc1ccc(Oc2cccc(NC(N)=Nc3ccc(Br)c(C(F)(F)F)c3)c2)cc1	17.6%
Nc1nc(=O)n([C@H]2C[C@H](O)[C@@H](CO)O2)cc1C=O	94.1%
O=c1[nH][nH]c(-c2ccc(F)cc2)c1-c1nc2ccccc2s1	103%
O=[N+]([O-])c1ccc(O)c2ncccc12	-5.62% (active)
Cc1ccc(/C(N)=N/C(N)=N/c2nc3ccccc3s2)cc1	81.6%
CCC(CC)n1c(=O)c(SC2=NC3C(NN2)N(CC)C(=O)N3CC)c(C(=O)O)c2ccccc21 (configuration not stated)	0.469% (active)
CCc1ccc(SC2c3ccc(N(CC)CC)cc3Oc3nc(N)c(C#N)c(N)c32)cc1 (configuration not stated)	-12.5% (active)
O=C(Nc1nc2ccc([N+](=O)[O-])cc2s1)Nc1ccccc1Cl	28.7%
O=C1CCCC2=C1C(c1c[nH]c3ccc(Br)cc13)Cc1cc(Br)ccc1N2 (configuration not stated)	12.9%
CNC(=O)c1cc(-c2ccc(NC(=O)Nc3ccc(N4CCN(C)CC4)c(C(F)(F)F)c3)cc2)nc2cccnc12	-16.4% (active)
COc1ccc(NC(=O)CSc2nnc(-c3ccc4nc(-c5ccc(OC)c(OC)c5)[nH]c4c3)o2)cc1OC	111%
N#Cc1c(-c2cccs2)cc(-c2cnccn2)nc1SCC(=O)c1ccc(F)cc1	131%
COc1ccc(C2C(C#N)=C(N)Oc3c2sc2ccc(C)cc32)cc1 (configuration not stated)	12.5%
NC(N)=Nc1ccc(Oc2cccc(Nc3ccc(Cl)c(C(F)(F)F)c3)c2)cc1	1.32% (active)
C#CCC#CCN1CCC[C@H]1C(=O)NCC(=O)OC	105%
